In PubChem BioAssay (NCI) one finds growth data, which are given here for 40 compounds.

Each structure is given as a SMILES string. Compounds without any hit were thinned out: in the full panel of roughly 83,000, 20% have a hit.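 Assay: single dose, 48 h. Readout: percent growth (0 = no net growth; negative = cell death). Active: <10.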 A number with no mark means an inactive call. Active and inactive are the calls of the source.

In the assay the test system is MOLT-4 leukemia. The assay is described as follows: NCI-60 one-dose screen, 48 h (100 = growth as untreated, 0 = no growth, -100 = all killed). The conditions noted are these: 10 µM unless noted. As for the experimental part:
Growth inhibition of the MOLT-4 human tumor cell line is measured as a screen for anti-cancer activity. Cells are grown in 96 well plates and exposed to the test compound for 48 hours. Compounds are tested at a single concentration, which is 10^-5 M for most compounds. The reported endpoint is percent growth (GI% or GIPRCNT), where numbers from 0 - 100% represent growth inhibition, and numbers from -100% - 0 represent cell death. For example, a value of 40 represents 60% growth inhibition. A value of 0 means no net growth occurred over the course of the experiment. A value of -40 indicates 40% of cells at the beginning of the experiment died by the end of the experiment. A value of -100 means all cells are dead at the end of the experiment.
NCI-60 Human Tumor Cell Lines Screen was performed using the standard one-dose NCI protocol, which is described in more detail at https://dtp.cancer.gov/discovery_development/nci-60/default.htm.
Compounds with GIPRCNT values below 10 were considered active. Activity score was based on GIPRCNT using the following formula: […]
Score is 0 for GIPRCNT values of 100 or above, 50 for GIPRCNT values of 0, and 100 for GIPRCNT values of -100.
For `CC12CCC3C(CCC4=CC(=O)CCC43CF)C1CCC2=O` (stereo not given), the growth is 106%.

Regarding `CC(C)(C)C(=O)OCOP(=O)(OCOC(=O)C(C)(C)C)C1CCCN(O)C1=O` (stereo not given), the growth was 3.92% (active).

As to `CC(=O)[C@H]1CC[C@H]2[C@@H]3CC[C@H]4C[C@H](N)CC[C@]4(C)[C@H]3CC[C@]12C`, the growth is 61.7%.

With `CC12CCC3C(C=CC4=C(N)C(=O)CCC43C)C1CCC2=O` (stereo not given), the growth was 57.2%.

Turning to `COC(=O)CC12CC(NC(=O)c3csc([C@@H](C[C@H](C(C)C)N(C)C(=O)[C@@H](NC(=O)[C@H]4CCCCN4C)C(C)C)OC(C)=O)n3)(C1)C2`, the growth is 16.5%.

For `Cn1cc(C2=C(c3cn(C4CCN(Cc5ccccn5)CC4)c4ccccc34)C(=O)NC2=O)c2ccccc21`, the growth is 85.7%.

As to `CN1CCC(c2c[nH]c3ccccc23)C1` (stereo not given), the growth is 105%.

With `COC(=O)[C@@H](C)C[C@H](Cc1ccccc1)NC(=O)c1csc([C@@H](C[C@H](C(C)C)N(C)C(=O)[C@@H](NC(=O)[C@H]2CCCCN2C)C(C)C)OC(C)=O)n1`, the growth is 4.52% (active).

With `Brc1ccc2c(c1)c(-c1nc(-c3c[nH]c4ncccc34)cs1)cn2CCN1CCCCC1`, the growth was 42%.

As for `COC(=O)[C@@]1(C)CC[C@]2(C)CC[C@]3(C)C4=CC(=O)c5c(cc(O)c(O)c5C)[C@]4(C)CC[C@@]3(C)[C@@H]2C1`, the growth is 18.3%.

`C[C@]12CCc3nc(Nc4ccccc4F)sc3C1=CC[C@@H]1[C@@H]2CC[C@]2(C)C(=O)CC[C@@H]12`: the growth is 14.2%.

Turning to `c1cnc2[nH]cc(-c3csc(-c4cn(CCCCN5CCOCC5)c5ccccc45)n3)c2c1`, the growth was 13.1%.

Regarding `N#C[S-].[Au+].c1ccc(CN2[CH-]N(Cc3ccccc3)C(c3ccccc3)=C2c2ccccc2)cc1`, the growth was 3.58% (active).

Take `CC(=O)O[C@H]1CC[C@H]2[C@@H]3CC=C4c5nc(-c6ccccc6)sc5CC[C@]4(C)[C@H]3CC[C@]12C`: the growth was 46.1%.

Regarding `COc1cc(C=Nc2cccc(Br)c2)ccc1N(CCCl)CCCl`, the growth is 64.2%.

For the compound `CC[C@@H]1[C@@H](C)O[C@@](O)([C@@H](C)[C@H](O)[C@H](C)[C@H]2OC(=O)/C=C/C=C/[C@H](C)[C@@H]([C@@H](C)[C@@H](O)[C@H](C)[C@@]3(O)C[C@@H](O[C@H]4C[C@@H](O)[C@H](O)C(C)O4)[C@H](CC)[C@@H](C)O3)OC(=O)/C=C/C=C/[C@@H]2C)C[C@H]1O[C@@H]1C[C@@H](O)[C@H](O)C(C)O1` (stereo not given in full), the growth is -72.6% (active).

Regarding `CN1C(=O)C(=Cc2cn(Cc3ccccc3)c3ccccc23)C(=O)N(C)C1=O`, the growth was 96.8%.

`Fc1ccc(N2COOC3(OOC2)C2CC4CC(C2)CC3C4)cc1`: the growth was 92.8%.

For the compound `Cc1c(C)c([N+](=O)[O-])c(C)c(C)c1[N+](=O)[O-]`, the growth is 100%.

As for `N#CC1C(C#N)C2CCC1C1C2N1c1ccccc1` (stereo not given), the growth was 91.2%.

Consider `CC(C)=CCC[C@H](C(=O)O)[C@@H]1CC[C@]2(C)C3=C(CC[C@@]12C)[C@@]1(C)CC[C@H](O)C(C)(C)[C@@H]1CC3`, for which the growth was 88.6%.

Take `CC1=C2[C@@H](CC1)[C@]1(C)O[C@@](C(C)C)(C[C@H]1O)[C@H]2OC(=O)C1CC1c1ccccc1` (stereo not given in full): the growth was 63.4%.

For the compound `CCC(=O)Nc1ccc(Cl)c(Cl)c1`, the growth is 97.9%.

In the case of `CN(C)C(=O)Oc1ccccc1-c1ccccc1`, the growth was 89.9%.

Consider `Cc1c(NS(=O)(=O)c2ccccc2)ccc([N+](=O)[O-])c1Cl`, for which the growth was 73.6%.

With `COc1ccc(Nc2ccnc3cc(Cl)ccc23)cc1CN(CCCl)CCCl`, the growth was -12.1% (active).

Regarding `CC1=C([Te]c2ccc(O)cc2)C(=O)c2ccccc2C1=O`, the growth was -17% (active).

In the case of `c1ccc(Nc2nc(-c3ccccc3)c[se]2)cc1`, the growth was 76.2%.

For `COc1cccc2c1c(C(=O)C(=O)Nc1cc(C)no1)cn2Cc1ccc(F)cc1`, the growth was 32.5%.

As to `CN[C@@]1(c2ccccc2Cl)CCCC[C@@H]1NCC1CCCO1` (stereo not given in full), the growth was 111%.

As to `O=[N+]([O-])c1c(Br)sc(Br)c1[N+](=O)[O-]`, the growth is -3.6% (active).

On to `COC(=O)[C@@H](C)C[C@H](Cc1ccccc1)NC(=O)c1nc([C@@H](C[C@H](C(C)C)N(C)C(=O)[C@@H](NC(=O)[C@H]2C[C@H](O)CCN2C)C(C)C)OC(C)=O)sc1C(C)C`, for which the growth is 11%.

As to `Oc1c(O)c(Cl)c(Cl)c(Cl)c1Cl`, the growth is 31.1%.

For the compound `Clc1cccc(NCOOC2(OOCNc3cccc(Cl)c3)CCCCCC2)c1`, the growth is 92.7%.

With `Cn1cccc1C1CC(=O)N(CCC[Se]C#N)C1=O` (stereo not given), the growth was 3.58% (active).

Consider `CC1(C)N=C(N)N=C(N)N1c1ccc(CCCCc2ccc(Cl)c(S(=O)(=O)F)c2)c(Cl)c1`, for which the growth is -33.1% (active).

On to `O=C(N/N=C/c1ccc(N(CCCl)CCCl)cc1)c1cccc2ccccc12`, for which the growth was 51.4%.

In the case of `COC[C@@H]1C[C@@]2(C)[C@@H](CC[C@@H]3[C@@H]2CC[C@@]2(C)[C@H]3CC[C@]2(C)O)CC1=O`, the growth is 90.4%.

Take `CCCc1cc(O)c2c3c(c(=O)oc2c1)CN(C)CC3`: the growth was 27%.

As for `CN1CCC(O)(c2ccc(F)cc2)C(C(=O)c2ccc(F)cc2)C1` (stereo not given), the growth was 94.2%.
